Consider 50 compounds from ChEMBL document CHEMBL3988442, “University of Dundee, Small-Polar-MMV Screening Library” (2021).

The target in assay [1] is T1, Aspartate--tRNA(Asp/Asn) ligase (Mycobacterium tuberculosis (strain ATCC 25618 / H37Rv)) (UniProt P9WFW3). Also: in the data most compounds retested in dose-response had high values.
T1 sequence (whole entry): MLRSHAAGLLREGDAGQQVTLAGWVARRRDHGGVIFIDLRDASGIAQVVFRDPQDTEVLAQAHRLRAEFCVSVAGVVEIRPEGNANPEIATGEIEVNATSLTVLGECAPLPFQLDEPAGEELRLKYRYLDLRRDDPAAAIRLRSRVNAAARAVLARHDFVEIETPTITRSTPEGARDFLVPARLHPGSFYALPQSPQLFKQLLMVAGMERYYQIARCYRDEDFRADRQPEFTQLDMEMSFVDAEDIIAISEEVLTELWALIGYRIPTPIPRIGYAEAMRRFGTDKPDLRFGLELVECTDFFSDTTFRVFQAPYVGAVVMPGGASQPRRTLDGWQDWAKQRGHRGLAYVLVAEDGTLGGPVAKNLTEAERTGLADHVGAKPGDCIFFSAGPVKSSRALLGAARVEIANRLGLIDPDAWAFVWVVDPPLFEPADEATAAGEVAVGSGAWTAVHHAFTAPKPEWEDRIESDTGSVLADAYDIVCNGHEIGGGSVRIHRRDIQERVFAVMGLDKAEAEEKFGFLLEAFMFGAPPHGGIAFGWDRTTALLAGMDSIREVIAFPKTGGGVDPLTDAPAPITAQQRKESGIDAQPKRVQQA
The assay can be described thus: Assay for Asp RNA synthetase-1 from Mycobacterium tuberculosis. The assay is classed as functional. Further details: scale not given: direction of the effect not stated beside the values. To be noted: 30 µM.

Assay [2] addresses Shiga toxin 2 (Escherichia coli O157:H7) (UniProt P09385+P09386). Description: E. coli 0.157:H7 Shiga Toxin SOP - stx2 screening assay. The assay is classed as functional. Further details: scale not given: direction of the effect not stated beside the values. To be noted: 30 µM.

`CCn1cc(NC(=O)C2CCN(CCOC(C)C)CC2)cn1`: the Percent Effect was found to be 2.5% in assay [1] and 17.1% in assay [2].

For the compound `CS(=O)(=O)NCC1CCCN(C(=O)COc2ccc(F)cc2)C1` (stereo not given), the Percent Effect was -1.75% in assay [1] and -25.1% in assay [2].

For the compound `O=C(CCc1cnn(-c2ccccc2)c1)N1CCCC(n2cccn2)C1` (stereo not given), the values for the Percent Effect in assay [1] and in assay [2] were -0.589% and 26.2%, respectively.

Turning to `Cc1nc(C2CCCN(C(=O)C(C)(C)n3cc(Cl)cn3)C2)no1` (stereo not given), the Percent Effect in assay [1] was -5.75%; in assay [2] it was -14.3%.

Take `CCc1ncncc1C(=O)NCCN1CCC(C)CC1`: the Percent Effect in assay [1] is -3.79%; in assay [2] it was 5.13%.

`Cn1c(NCC(O)c2ccc(F)cc2F)c(C#N)c(=O)n(C)c1=O` (stereo not given): the Percent Effect is -5.91% in assay [1] and -8.41% in assay [2].

In the case of `CN(CC1CCCCO1)C(=O)c1ccnc(OC2CCC2)c1` (stereo not given), the Percent Effect in assay [1] is -2.11%; in assay [2], -8.22%.

For the compound `c1cnn(CC2CN(CC3CCCC3)CCO2)c1` (stereo not given), the results for the Percent Effect in assay [1] and in assay [2] were -6.1% and -0.337%, respectively.

Regarding `CCCS(=O)(=O)NC(C)C(=O)NCc1ccc(N2CCCC2)nc1` (stereo not given), the Percent Effect in assay [1] stood at 2.42%; in assay [2] it was 7.72%.

For `COCC(=O)N1CCC(c2cc(C(F)(F)F)n3ccnc3n2)CC1`, the values for the Percent Effect in assay [1] and in assay [2] were -2.99% and -10.9%, respectively.

Take `Cc1cnc(CN(C)CC2CCCN2c2cccnn2)cn1` (stereo not given): the Percent Effect in assay [1] is 2.77%; in assay [2], 7.46%.

`CCCc1n[nH]c(C2CN(Cc3nnc(C4CC4)o3)CCO2)n1` (stereo not given): the Percent Effect in assay [1] is -8.48%; in assay [2] it was -20.6%.

With `O=C1CN(Cc2nnc(-c3ccccc3Br)o2)CCN1`, the figures for the Percent Effect in assay [1] and in assay [2] were -4.51% and -24.1%, respectively.

For `O=C1CC[C@@H]2[C@@H](CCN2C(=O)c2ccsc2)N1CC1CC1`, the Percent Effect in assay [1] is -5.94%; in assay [2], 1.28%.

`Cc1nn2c(N3CCC(O)CC3)cc(-c3ccccc3)nc2c1C`: the Percent Effect in assay [1] was 1.19%; in assay [2] it was 7.56%.

Take `CNc1cncc(C2CCCN2C(=O)c2ccc3oc(=O)n(C)c3c2)n1` (stereo not given): the values for the Percent Effect in assay [1] and in assay [2] were 5.14% and 3.86%, respectively.

Turning to `CN(C)C(=O)CN1C(=O)CCC12CCN(Cc1cccn1C)CC2`, the Percent Effect in assay [1] turned out to be 4.89%; in assay [2] it was 0.848%.

In the case of `CCc1noc(C2CCCCN2C(=O)c2nnc3ccccc3n2)n1` (stereo not given), the figures for the Percent Effect in assay [1] and in assay [2] were 1.83% and -8.75%, respectively.

With `COc1ccccc1S(=O)(=O)Nc1ccc2c(C(=O)O)c[nH]c2c1`, the Percent Effect in assay [1] was found to be 3.46%; in assay [2], 12.9%.

Regarding `CCc1noc(CN2CCN(C(=O)N(C)C)CC2)n1`, the results for the Percent Effect in assay [1] and in assay [2] were -1.26% and 5.9%, respectively.

`CCc1nc(CN(C)C2CCN(CCNS(=O)(=O)CC)C2)no1` (stereo not given): the Percent Effect in assay [1] was 5.16%; in assay [2], -60.5%.

On to `NC(=O)c1cc(NC(=O)N2CCCCCC2)ccc1F`, for which the Percent Effect was 1.17% in assay [1] and -21.4% in assay [2].

As for `Cc1nc(C)n(CC2CCCN(Cc3ccc(C(N)=O)cc3)C2)n1` (stereo not given), the Percent Effect is -5.85% in assay [1] and 20.8% in assay [2].

As for `CCc1c(C)nc2n(c1=O)CC(C(=O)Nc1ccccc1F)CS2` (stereo not given), the Percent Effect in assay [1] was -3.83%; in assay [2] it was -4.39%.

As for `COc1ccc(OC)c(CNCCc2cc(F)cc3c2OCOC3)c1`, the Percent Effect is 4.49% in assay [1] and 7.51% in assay [2].

Take `Cc1nc(C)n(CC2CCCN2Cc2cc(C)on2)n1` (stereo not given): the Percent Effect turned out to be 8.96% in assay [1] and 8.12% in assay [2].

For the compound `CN(C)C(=O)NC1COC2(CCN(Cc3nccn3C)CC2)C1` (stereo not given), the Percent Effect was 2.7% in assay [1] and -6.31% in assay [2].

`CC(C)Oc1ncnc2c1CCN(Cc1cccs1)CC2`: the Percent Effect in assay [1] was determined as 1.14%; in assay [2] it was 17.6%.

Turning to `Cc1nc(N2CCN(C)CC2)ncc1C(=O)N1CC(C)(C)C(C)(O)C1` (stereo not given), the Percent Effect was 3.48% in assay [1] and -28.2% in assay [2].

Regarding `COc1ccccc1CN1CC[C@H]2C[C@@H](C(=O)N3CCCC3)O[C@H]2C1`, the Percent Effect is 0.335% in assay [1] and -13.2% in assay [2].

Regarding `Cn1cc(CN2CCCC3(CCN(Cc4cccnc4)C3=O)C2)cn1` (stereo not given), the Percent Effect was -1.18% in assay [1] and -7.77% in assay [2].

In the case of `CN(CCN1CCOCC1)C(=O)CCCc1ccccc1`, the Percent Effect was -6.41% in assay [1] and 0.944% in assay [2].

For the compound `Cc1cc(C2CCCN2Cc2cc(=O)n(C)c(=O)n2C)on1` (stereo not given), the Percent Effect is 0.485% in assay [1] and 14.1% in assay [2].

Regarding `Cn1c(CN2CCOC(c3nc(C(C)(C)C)n[nH]3)C2)nnc1C1CC1` (stereo not given), the figures for the Percent Effect in assay [1] and in assay [2] were -5.04% and -21.1%, respectively.

With `O=C(c1nc(=O)[nH][nH]1)N1CCCC(c2cc(C(F)(F)F)[nH]n2)C1` (stereo not given), the Percent Effect in assay [1] was -1.69%; in assay [2], -21.8%.

Turning to `CC(C)NC(=O)c1ccc2c(c1)nc1n2CCN(C(C)C)C1`, the Percent Effect is -0.435% in assay [1] and -61.8% in assay [2].

On to `COc1ccc(C(=O)N2CC[C@H](CO)[C@H](O)C2)c(C)c1`, for which the Percent Effect is -1.53% in assay [1] and 9.86% in assay [2].

Consider `CC1CN(CC(=O)NC2CCCC2)CCN1c1ccc2nncn2n1` (stereo not given), for which the Percent Effect was -3.52% in assay [1] and -41.8% in assay [2].

As for `CC(C)c1nc(CN2CCCCC2)cs1`, the Percent Effect in assay [1] was -3.66%; in assay [2] it was 7.17%.

Take `COCc1nc(C(=O)N2CCCC2c2ccccc2C)cs1` (stereo not given): the Percent Effect was -0.975% in assay [1] and -12.9% in assay [2].

Turning to `CCCc1nc(N2CCN(CC)CC2)c2c(n1)c(C)nn2CC`, the Percent Effect in assay [1] was 11.2%; in assay [2] it was -8.6%.

With `COc1cccc(S(=O)(=O)NC(=O)COC2CCCC2)c1`, the figures for the Percent Effect in assay [1] and in assay [2] were 2.03% and -4.79%, respectively.

For the compound `CNc1cncc(C2CCCN2C(=O)c2ccc3oc(C)cc3c2)n1` (stereo not given), the values for the Percent Effect in assay [1] and in assay [2] were 0.779% and -4.12%, respectively.

Turning to `CC(C)NC(=O)C(c1ccccc1)N1CCn2c(nnc2C2CC2)C1` (stereo not given), the Percent Effect in assay [1] is -1.48%; in assay [2], 13%.

For `O=S(=O)(C1CC1)N1CCC2(COCc3cnc(N4CCOCC4)nc32)C1` (stereo not given), the Percent Effect is -2.06% in assay [1] and -56.7% in assay [2].

As for `CC(c1cccc(S(N)(=O)=O)c1)N(C)CCc1ccccc1` (stereo not given), the Percent Effect was 5.72% in assay [1] and -26.2% in assay [2].

In the case of `CS(=O)(=O)c1ccc(NC(=O)N2CCc3sccc3C2)cn1`, the Percent Effect in assay [1] is 5.08%; in assay [2], -38%.

On to `O=C(N1CCOCC1)[C@@]12CCO[C@@H]1CCN(CCN1CCCCC1)C2`, for which the Percent Effect is 3.6% in assay [1] and -37.5% in assay [2].

As for `CN1CCOC(CN(C(=O)CC2CCCC2)c2nccs2)C1` (stereo not given), the Percent Effect in assay [1] turned out to be 6.38%; in assay [2], 27.4%.

Take `Cc1nc(CN2C(=O)COC3(CCN(Cc4ccco4)CC3)C2C)cs1` (stereo not given): the Percent Effect in assay [1] was -2.99%; in assay [2] it was -19.9%.
